Experimental data: publication PMC4336329 (PLoS ONE, 2015)
The campaign covered roughly 310,000 compounds. About 14,000 (4.5%) showed an effect of 50% or more. Effects have a minus sign here. The list comes from a sample in which strong results are over-represented; it also holds similar structures and randomly drawn compounds.

Biological target: human ether-à-go-go-related gene (hERG) potassium channel (human, UniProt Q12809)
Test: primary screen, population patch clamp on CHO cells stably expressing hERG; higher = less effect of the substance
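Note: peak tail current of the secondary pulse compared with the same well before compound.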

Sequence of human ether-à-go-go-related gene (hERG) potassium channel (Q12809 whole entry, looked up): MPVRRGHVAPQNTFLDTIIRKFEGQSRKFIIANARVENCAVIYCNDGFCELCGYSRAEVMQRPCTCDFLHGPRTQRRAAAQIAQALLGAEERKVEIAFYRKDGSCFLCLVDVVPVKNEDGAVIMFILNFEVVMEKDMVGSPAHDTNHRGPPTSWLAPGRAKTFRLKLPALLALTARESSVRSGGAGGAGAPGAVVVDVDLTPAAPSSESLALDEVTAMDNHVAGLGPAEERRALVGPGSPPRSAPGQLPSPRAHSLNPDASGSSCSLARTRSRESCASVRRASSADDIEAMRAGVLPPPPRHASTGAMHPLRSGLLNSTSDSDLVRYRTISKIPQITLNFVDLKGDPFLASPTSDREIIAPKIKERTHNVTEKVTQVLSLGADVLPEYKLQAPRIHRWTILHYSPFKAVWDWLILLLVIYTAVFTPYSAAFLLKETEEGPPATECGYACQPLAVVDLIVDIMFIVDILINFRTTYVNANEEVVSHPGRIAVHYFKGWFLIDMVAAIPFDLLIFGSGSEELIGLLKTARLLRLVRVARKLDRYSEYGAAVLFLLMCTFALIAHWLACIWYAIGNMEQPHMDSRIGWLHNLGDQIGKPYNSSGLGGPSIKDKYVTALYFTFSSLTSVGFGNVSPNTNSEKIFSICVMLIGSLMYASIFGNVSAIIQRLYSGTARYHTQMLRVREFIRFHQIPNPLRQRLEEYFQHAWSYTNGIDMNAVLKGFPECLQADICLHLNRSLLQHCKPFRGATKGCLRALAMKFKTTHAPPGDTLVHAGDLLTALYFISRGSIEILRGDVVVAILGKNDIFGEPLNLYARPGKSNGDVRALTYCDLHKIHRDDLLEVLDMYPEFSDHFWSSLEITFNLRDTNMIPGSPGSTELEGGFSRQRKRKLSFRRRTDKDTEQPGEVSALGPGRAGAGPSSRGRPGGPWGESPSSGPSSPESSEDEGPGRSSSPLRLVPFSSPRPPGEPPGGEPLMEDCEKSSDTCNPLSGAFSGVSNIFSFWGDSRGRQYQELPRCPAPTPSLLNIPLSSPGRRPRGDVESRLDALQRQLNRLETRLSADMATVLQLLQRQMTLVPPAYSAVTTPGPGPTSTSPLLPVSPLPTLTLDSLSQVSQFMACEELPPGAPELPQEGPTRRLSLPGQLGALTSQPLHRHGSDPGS

Row | SMILES | hERG current change (%, negative = inhibition) at 10uM
1 | Cc1ccc(N(CC(=O)NCc2ccco2)C(=O)CCC(=O)Nc2nccs2)cc1 | -1.5%
2 | Cc1ccccc1N1CCN(Cc2c[nH]c3ccccc23)CC1 | -62.1%
3 | COc1cc(OC)c(OC)cc1CN1CCN(Cc2ccc(SC)cc2)CC1.O=C(O)C(=O)O | -61.5%
4 | COc1ccc(Cl)cc1NC(=O)CN1CCN(S(=O)(=O)N2CCCCC2)CC1 | -9.48%
5 | COC(=O)c1c(NC(=O)c2ccco2)sc2c1CCN(C(C)=O)C2 | -2.22%
6 | Cc1ccc(CNC(=O)C2CCN(S(=O)(=O)N3CCCCC3)CC2)cc1 | -11.4%
7 | CCOc1ccc(NS(=O)(=O)c2cc(C(=O)N3CCN(C(C)=O)CC3)ccc2Cl)cc1 | 12.6%
8 | O=C1c2ccccc2C(=O)N1CCCCN(C(=O)c1ccc(Cl)s1)c1ccc(Cl)cc1 | 8.41%
9 | O=C1C(C2=NC(C(=O)O)C3C(=O)N(c4ccc(Cl)cc4)C(=O)C23)=C(O)c2ccccc21 (stereo not shown) | 2.54%
10 | CN(c1ccc(C(=O)NCc2cccnc2)cc1)S(=O)(=O)c1ccc(Cl)cc1 | -15.8%
11 | Cc1ccccc1NS(=O)(=O)c1cccc2nonc12 | 2.34%
12 | Cc1ccc(S(=O)(=O)N2CCOCC2)cc1NC(=O)COC(=O)CCC(=O)c1cccs1 | -13.8%
13 | CCSc1nnc(NC(=O)COc2ccc(Cl)cc2)s1 | 24%
14 | O=C(CCc1nnc(Cc2ccc(-c3ccccc3)cc2)o1)NCC1CC1 | -4.72%
15 | CN(c1ccc(C(=O)N2CCCCCC2)cc1)S(=O)(=O)c1ccc(Cl)cc1 | -63%
16 | Cc1cc(CN(C)C)c(OC(=O)N(C)C)cc1C.Cl | 16.1%
17 | CCOc1ccc(N(CC(=O)NC(C)(C)C)C(=O)c2ccco2)cc1 | -1.84%
18 | CCOC(=O)c1ccc(Nc2ncnc3ccc(C)cc23)cc1 | 6.65%
19 | C=CCOc1ccccc1CNCCc1ccc(S(N)(=O)=O)cc1.Cl | -37.2%
20 | CCCCCCCCCCOC(=O)Cn1c(COc2ccc(C)cc2)[n+](C)c2ccccc21.[Cl-] | -74.9%
21 | COC(=O)CCSc1cc([N+](=O)[O-])cc2c1c(C1OCCS1)nn2-c1ccccc1 (stereo not shown) | 3.61%
22 | CCOc1ccc(OCCC(=O)NNC(=O)c2nn(C)c(=O)c3ccccc23)cc1 | -13.1%
23 | Cc1nn(-c2ccccn2)c2nc(-c3cccs3)cc(C(=O)NCc3ccco3)c12 | -67.3%
24 | Cc1ccc(CN2CCNC(=O)C2CC(=O)N(Cc2c(C)nn(C)c2C)C2CC2)o1 (stereo not shown) | 23.9%

Row | SMILES | hERG current change (%, negative = inhibition) at 10uM
25 | COc1ccccc1Nc1nc(N)nc(CSC(=S)N2CC(C)CC(C)C2)n1 (stereo not shown) | -9.46%
26 | COc1ccc(NC(=O)CSc2nnc(CNc3ccc(C)cc3)n2C)cc1 | 25.2%
27 | O=S(=O)(Cc1cc(-c2ccc(Cl)cc2)no1)c1ccccc1 | 0.608%
28 | C=CCNC(=O)c1oc2ccc(S(=O)(=O)N3CCC4(CC3)OCCO4)cc2c1C | 0.761%
29 | Cc1ccc(-n2nnnc2SCC(=O)NCC2(N3CCCCC3)CCCCC2)c(C)c1 | -284%
30 | O=C(NCc1ccccc1)C1CCC(=O)N(CC2CCCCC2)C1 (stereo not shown) | 9.03%
31 | O=C(Nc1ccc(S(=O)(=O)N2CCOCC2)cc1)c1ccco1 | -20.3%
32 | CCN(CC(=O)Nc1c(F)cccc1F)C(=O)c1cc([N+](=O)[O-])ccc1N1CCCCC1 | -10.6%
33 | COc1ccc(C(=O)Nc2nc3ccccc3[nH]2)cc1S(=O)(=O)N1CCCC1 | -52.8%
34 | Cc1cccc(NC(=O)CSc2nnc(-c3cc(C)[nH]n3)n2N)c1 | -29.1%
35 | O=C(c1ccc(Cl)c(S(=O)(=O)N2CCOCC2)c1)N1CCN(c2ccccn2)CC1 | -44.2%
36 | CCOC(=O)N1CCN(C(=O)c2ccc(OC(C)=O)cc2)CC1 | 16%
37 | COc1cccc(CN(C)CC(=O)Nc2c(C)cccc2C(C)C)c1 | -12.2%
38 | CC(C)Oc1ccc(/C(O)=C2/C(=O)C(=O)N(CCN3CCOCC3)C2c2ccccc2)cc1 (stereo not shown) | 13.6%
39 | Cc1cc(/C=C(/C#N)c2nc3ccccc3[nH]2)c(C)n1-c1ccccc1C(=O)O | 15.8%
40 | COc1cccc(NC(=O)CCN2CCN(c3ccccc3F)CC2)c1 | -12%
41 | CCOC(=O)C1(CCOc2ccccc2)CCN(Cc2ccc(NC(C)=O)cc2)CC1 | -79.3%
42 | CC(NC(=O)C(C)(C)C)C(c1cccs1)N1CCN(Cc2ccccc2)CC1 (stereo not shown) | -14.3%
43 | Br.Cc1ccccc1OCC(=O)NN1Cc2ccccc2C1=N | -0.416%
44 | COc1ccccc1N1CCN(CC(O)COc2ccc3c(C)cc(=O)oc3c2)CC1 (stereo not shown) | -24.7%
45 | Cc1ccc(C(=O)N2CCN(c3ccccc3)CC2)cc1S(=O)(=O)N1CCCC1 | -31.2%
46 | Cc1oc(-c2cccs2)nc1CN1CCN(C(C)C)C(CCO)C1 (stereo not shown) | 4.95%
47 | CCOC(=O)N1CCN(CC(O)COc2ccccc2C(C)C)CC1.Cl (stereo not shown) | -8.87%
48 | O=C(CCCn1c(=O)c2sccc2n(CC(=O)NCc2ccco2)c1=O)NCc1ccco1 | -6.69%

Row | SMILES | hERG current change (%, negative = inhibition) at 10uM
49 | C=CCc1cccc(/C=N/NC(=O)COc2ccc(-n3cnnn3)cc2)c1O | 11.3%
50 | CC1=CC=CC2=N/C(=N\S(=O)(=O)c3ccc(F)cc3F)c3ccccc3CN12 | -20.3%
51 | O=C(Nc1ccc(Cl)cc1)C1CCCN1C(=O)NCc1ccccc1 (stereo not shown) | 10.2%
52 | Cn1c(SCc2nc(-c3ccc(Br)cc3)no2)nnc1-c1ccco1 | -49.6%
53 | Cc1ccc(SCC(=O)OCC(=O)N(CC(C)C)C2CCS(=O)(=O)C2)cc1C (stereo not shown) | -4.29%
54 | Cc1ccc(/C=C2\SC(N3CCCC3)=NC2=O)cc1 | -22.4%
55 | CNC(=O)c1cc(S(=O)(=O)N(C)C)ccc1Cl | 5.59%
56 | O=C(/C=N/O)Nc1ccccc1C(=O)O | -13.7%
57 | O=C(Nc1ccc(OC(F)F)c(Cl)c1)c1cccc(OC(F)F)c1 | -61.7%
58 | COc1ccc(CN2C3CCCC2CC(NC(=O)Nc2cccc(C)c2)C3)cc1 (stereo not shown) | -75.3%
59 | CN1CCCN(C(=O)c2ccc(Cl)cc2)CC1 | 5.68%
60 | CCOC(=O)CC(=O)CSc1ccc2nnc(-c3cccc(F)c3)n2n1 | -72.2%
61 | CCOC(=O)C1(Cc2ccccc2)CCCN(CCO)C1 (stereo not shown) | 6.18%
62 | CCCCC(NC(=O)Cc1c(C)c2cc3c(-c4ccccc4)coc3c(C)c2oc1=O)C(=O)O (stereo not shown) | 13.2%
63 | CCOC(=O)C1(Cc2ccccc2)CCN(Cc2csc(C(C)=O)c2)CC1 | -24.2%
64 | c1ccc(Cn2c(CN3CCCC3)nc3ccccc32)cc1 | -64.6%
65 | COc1ccc(NC(=O)C(C)Sc2nnc(C3CC3)n2C2CC2)cc1 (stereo not shown) | -13.3%
66 | O=C(CCc1nnc(CCCCc2ccccc2)o1)NCCCc1cccnc1 | -14.8%
67 | COCCn1c(SCC(=O)NCc2ccccc2)nnc1-c1ccco1 | 5.7%
68 | CC1CCCN(CCOc2ccc(Br)cc2)C1 (stereo not shown) | -51.3%
69 | CCOC(=O)C1CCN(C(=O)COc2ccc(Cl)cc2Cl)CC1 | -40.7%
70 | CCN(CC)CCOC(=O)c1ccc(N)cc1.Cl | 2.06%
71 | COc1ccc2c(c1)CCCN2C(N)=O | 17.4%
72 | O=C(O)CCc1nn2c3ccccc3nc2n(Cc2ccccc2)c1=O | 36.2%

Row | SMILES | hERG current change (%, negative = inhibition) at 10uM
73 | N/C(=N\OC(=O)/C=C/c1ccccc1)c1ccc(Br)cc1 | 4.83%
74 | CCOc1ccc(NC(=O)CN(C)C(=O)c2ccc(N3CCCCCC3)c([N+](=O)[O-])c2)cc1OCC | 3.4%
75 | O=C(CNC(=O)c1ccco1)Nc1ccc(OC(F)F)cc1 | 19.6%
76 | Cc1sc(NC(=O)c2ccccc2)c(C(c2ccccn2)N2CCN(CCO)CC2)c1C (stereo not shown) | -53.7%
77 | COc1ccccc1N1CCN(C2CC(=O)N(c3ccccc3)C2=O)CC1 (stereo not shown) | 24.1%
78 | Cc1onc(-c2ccccc2)c1C(=O)Nc1ccc(S(=O)(=O)N2CCOCC2)cc1 | -29.6%
79 | COc1ccc(/C=N/NC(=O)CCN2CCN(c3ccccc3)CC2)c(OC)c1OC | -3.73%
80 | COc1ccc(NC(=O)CC(C)C)c([N+](=O)[O-])c1 | -0.754%
81 | CC1CC(C)(C)NC(=S)N1CCC(=O)Nc1ccc2c(c1)OCCO2 (stereo not shown) | 18.3%
82 | Cc1ccc2nc3c(c(Nc4cccc(O)c4)c2c1)CCC3.Cl | -70%
83 | COc1ccccc1Nc1nc(N)nc(CSCCO)n1 | 15%
84 | Cn1c(=O)oc2cc(S(=O)(=O)N3CCC(C(=O)NCc4ccc(F)cc4)CC3)ccc21 | -8.93%
85 | Cc1cc(C)c(S(=O)(=O)N2CCN(C(=O)c3ccc(-n4cncn4)c([N+](=O)[O-])c3)CC2)c(C)c1 | -62.5%
86 | CCOC(=O)c1cc2occc2n1CCCN1C(=O)c2ccccc2C1=O | -23.5%
87 | CCC(CC(C)(C)O)C(=O)NNC(=S)Nc1ccccc1 (stereo not shown) | 5.73%
88 | COc1cccc2sc(N(CCCN(C)C)C(=O)CCS(=O)(=O)c3ccccc3)nc12 | -62.7%
89 | COC(=O)c1sccc1NC(=O)c1cc(-c2ccc(C)cc2C)nc2ccccc12 | 6.94%
90 | COc1cc([N+](=O)[O-])ccc1NC(=O)COC(=O)CCOc1ccc(C)cc1 | -11.2%
91 | O=C(Nc1ccc(N2CCOCC2)cc1)c1cccc(S(=O)(=O)N2CCC(Cc3ccccc3)CC2)c1 | 2.84%
92 | O=C(O)C1CC(=O)N(c2ccc(Br)cc2)C1 (stereo not shown) | 4.94%
93 | CCOC(=O)c1ccccc1NC(=O)c1cccc([N+](=O)[O-])c1 | 12.5%
94 | Cc1ccc(C)c(N2CCN(C(=O)C3CCCN(S(=O)(=O)c4c(C)noc4C)C3)CC2)c1 (stereo not shown) | -11.1%
